We go through 10 molecules from PubChem BioAssay (NCI).

Structures are written as SMILES. About 83,000 compounds went through this panel and 20% of them were active in at least one assay; those are over-represented in the sample as a whole.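 Single-concentration screen, 48 h exposure, 96-well plates. Endpoint: percent growth. Below 10 = active.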 A number with no mark means an inactive call. The source made the active and inactive calls.

Common to all, as to assay: NCI-60 one-dose screen, 48 h (100 = growth as untreated, 0 = no growth, -100 = all killed)
Common to all, as to settings: 10 µM unless noted

Assay [1] has as its system HCT-15 colon.
Assay [2] deals with HT29 colon.
Assay [3] has as its system SNB-75 CNS.
In assay [4] the test system is SNB-19 CNS.
The test system of assay [5] is U251 CNS.
The subject of assay [6] is SK-MEL-5 melanoma.
The test system of assay [7] is UACC-62 melanoma.
The subject of assay [8] is LOX IMVI melanoma.
Assay [9] concerns SK-MEL-28 melanoma.
In assay [10] the test system is SK-MEL-2 melanoma.
In assay [11] the test system is EKVX NSCLC.
In assay [12] the test system is SN12C renal.
Assay [13] concerns UO-31 renal.
In assay [14] the test system is TK-10 renal.
Assay [15] relates to ACHN renal.
Assay [16] concerns CAKI-1 renal.
Assay [17] has as its system CCRF-CEM leukemia.
The subject of assay [18] is MOLT-4 leukemia.
Assay [19] relates to A498 renal.
For assay [20], the system named is PC-3 prostate.

Consider `C=C1C(=O)O[C@H]2[C@H]1CC/C(COC(=O)NCc1ccc(OC)cc1)=C\CC[C@@]1(C)O[C@@H]21`, for which the growth is 12.9% in [1]; -4.4% (active) in assay [2]; 96.4% in assay [3]; 61.7% in assay [4]; 67.4% in assay [5]; 87% in [6]. Moreover, the growth is 27.5% in assay [7]; 13.9% in assay [8]; 51.2% in [9]; 53.4% in assay [10]; 75.9% in [11]; 32.8% in assay [12]. For the same molecule, the growth is 18.4% in [13]; 31.2% in assay [14]; 4.28% (active) in assay [15]; 15% in assay [16]; 3.72% (active) in assay [17]; 24.2% in assay [18].
On to `Cn1c(-c2nonc2NC(=O)c2ccc(F)cc2)nc2ccccc21`, for which the growth in [1] was 103%; in assay [2] it was 101%; in assay [3] it was 100%; in assay [4], 110%; in assay [5] it was 108%; in assay [6] it was 97.2%. Besides, the growth in assay [7] was 108%; in assay [8], 97.8%; in assay [9], 110%; in [10], 112%; in [12] it was 102%; in assay [13], 91.2%. Besides, the growth is 124% in assay [14]; 112% in assay [15]; 105% in assay [16]; 85.6% in assay [19]; 105% in [17]; -1.74% (active) in assay [18].
With `COc1ccc(C(=O)/C=C/c2ccc(/C=C/c3cc(OC)c(OC)c(OC)c3)cc2)cc1`, the growth was 33.6% in assay [1]; 36.2% in assay [2]; 59.8% in assay [3]; 74.4% in assay [4]; 36.3% in assay [5]; 62% in [6]. Moreover, the growth in assay [7] is 53.7%; in assay [8] it was 24.7%; in [9], 84.7%; in assay [10], 65.1%; in assay [12], 56.7%; in [13], 40.6%. Besides, the growth in [15] was 68.1%; in assay [16], 74.4%; in assay [19], 80%; in assay [17], 19.6%; in assay [18] it was 9.62% (active).
In the case of `Cc1sc2nc(CSc3nnc(-c4ccco4)o3)[nH]c(=O)c2c1C`, the growth in assay [1] was 90.7%; in [2], 118%; in assay [3] it was 108%; in [4] it was 106%; in [5] it was 88%; in assay [6] it was 97.5%. The growth was 108% in [7]; 99.2% in assay [8]; 110% in [9]; 96.4% in [10]; 110% in assay [11]; 114% in [12]. In addition, the growth is 106% in assay [13]; 189% in assay [14]; 93.8% in assay [15]; 99.9% in assay [16]; 110% in assay [19]; 64.3% in assay [17]. For the same molecule, in assay [18], the growth is 48.7%.
`O=c1[nH]c2ccccc2cc1-c1nnc(Cc2ccccc2)o1`: the growth in [1] was 49%; in [2], 57.9%; in assay [3], 69.3%; in assay [4], 86%; in assay [5], 72.4%; in assay [6], 56.8%. The growth in assay [7] is 47.9%; in assay [8] it was 35%; in [9], 101%; in assay [10], 78.4%; in [12], 74%; in assay [13], 40%. Moreover, the growth in assay [14] was 112%; in assay [15], 65.9%; in [17], 19%; in assay [18], 57.1%.
With `CSc1ccccc1C#C/C=C\C#Cc1ccccc1N1CCCC1=O`, the growth in [1] is 37.6%; in [2], 24.1%; in [3], 47%; in [4] it was 88.5%; in [5], 34.3%; in assay [6], 22.2%. Further, the growth is 34.4% in assay [7]; 30.8% in [8]; 50.1% in [9]; 35.4% in assay [10]; 55.3% in assay [11]; 72.1% in assay [12]. Further, the growth in assay [13] is 23.3%; in [14], 83.1%; in assay [15], 57.9%; in assay [16] it was 70.2%; in assay [19], 55.3%; in [17], 23.6%. Moreover, the growth in assay [18] is 27.4%.
For the molecule `CCCCCCOc1ccc(C2(Cl)c3ccccc3N(C)c3ccccc32)cc1`, the growth in assay [1] is 44.7%; in assay [2] it was 35.1%; in [3], 63.3%; in assay [4] it was 47.1%; in assay [5], -8.78% (active); in [6] it was 33.2%. In addition, the growth in assay [7] was 38.1%; in assay [8] it was -33.8% (active); in [9], 24.5%; in assay [10] it was 42.3%; in [11] it was 58.5%; in [12] it was 52.4%. Further, the growth was 67.8% in assay [13]; 76.7% in [14]; 61% in assay [15]; 61.7% in [16]; 86.6% in assay [19]; 89.2% in assay [17]. Moreover, the growth in assay [18] is 74%.
Turning to `COc1cc(OC)c(C(=O)/C=C/c2cccc(C#N)c2)c(OC)c1`, the growth in assay [1] was 3.28% (active); in assay [2], 8.61% (active); in [3], 17.3%; in assay [4], 14.8%; in assay [5] it was 8.67% (active); in assay [6], 7.71% (active). The growth in assay [7] is 10.9%; in [8], -6.01% (active); in [9] it was 34.4%; in [10] it was -34.8% (active); in [12] it was 15.6%; in assay [13], 12.4%. Further, the growth in assay [14] was 24.8%; in [15], -33.9% (active); in assay [16], 15.9%; in [17], 2.65% (active); in [18], 11.7%.
Regarding `COc1ccc(-n2cnc3c(sc4ncc(Cl)cc43)c2=O)cc1`, the growth in [1] is 101%; in assay [2], 79.3%; in assay [3], 90.3%; in [4], 108%; in assay [5], 74.7%; in [6] it was 99.1%. The growth in assay [7] is 109%; in assay [8], 58%; in assay [9] it was 102%; in [10] it was 120%; in assay [12] it was 101%; in assay [13], 5.62% (active). Besides, the growth in assay [14] is 89.9%; in [15] it was 82.1%; in assay [16], 86.6%; in [19] it was 76.8%; in assay [18], 96.6%.
Take `COc1ccc(/C=C/C(=O)c2cc(OC)c(OC)c(OC)c2)cc1OCc1cn(Cc2ccc(F)cc2)nn1`: the growth was 23.8% in [1]; 4.82% (active) in assay [2]; 27.5% in assay [3]; 78.4% in [4]; 19.3% in [5]; 35.1% in assay [20]. In addition, the growth is 64.4% in assay [7]; 13.3% in assay [8]; 90% in [10]; 29.2% in assay [12]; 30.8% in [13]; 57.9% in [15]. For the same molecule, the growth in assay [16] was 4.33% (active); in assay [19], 78.7%; in assay [17], 0.459% (active); in [18], 58.1%.
